Source: PubChem BioAssay (NCI)
About 83,000 compounds went through this panel and 20% of them were active in at least one assay; those are over-represented in the sample as a whole.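 Note: values are percent growth. 100 is the growth of untreated cells, values between 100 and 0 indicate rising inhibition; between -100 and 0 indicates cell death.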 Unmarked numbers belong to inactive results. Calls of active or inactive are those of the source. The calls were made as follows: active = growth percent below 10; inactive = the rest.

Test system: MDA-MB-468 breast
Test: NCI-60 one-dose screen, 48 h (100 = growth as untreated, 0 = no growth, -100 = all killed)
Conditions: 10 µM unless noted

SMILES | growth
C=C(C)[C@@H]1CC[C@]2(COCCC#N)CC[C@]3(C)[C@H](CC[C@@H]4[C@@](C)(CCCNCCC#N)[C@H](C(=C)C)CC[C@]43C)[C@@H]12 | 16.3% [100 µM]
O=C(OCc1ccc2cccc(O)c2n1)N1CCN(C(=O)c2cc3cc(F)ccc3[nH]2)CC1 | -59.2% (active)
CC(=O)/C=C/c1cc2cc(Cl)ccc2[nH]c1=O | 82.9%
COc1ccc(C2CC(c3cccc(Nc4nc(Cl)nc5cc(OC)c(OC)cc45)c3)=Nc3c(N)nc(N)nc3N2)cc1 (stereo not drawn) | 92.3%
COc1cc(NCCCN)c2ncccc2c1 | 76%
CCN(CCO)CCNc1ccc(C)c2sc3cc(Cl)ccc3c(=O)c12 | -47.7% (active)
CC(=O)Nc1ccc2c(c1)Cc1cc(F)ccc1-2 | 101%
CN1CCN(Cc2ccc(NC(=O)c3cncc(C#Cc4cnc(N)nc4)c3)cc2C(F)(F)F)CC1 | 36%
O=S(=O)(NCCCNc1nccc(-c2[nH]c(-c3ccccc3)nc2-c2ccc(F)c(O)c2)n1)c1ccccc1 | 88.3%
CCC(C)C(N)C(=O)NNc1n[nH]c(=S)n1N (stereo not drawn) | 104%
COC1=C(c2ccccc2)C(=O)C(OC)=C(c2ccccc2)C1=O | 43%
COC(=O)c1c2c(c(C)[n+]([O-])c1C)C(=O)C=C(NCc1ccccc1)C2=O | -68.9% (active)
O=C(O)CCC/C=C\C[C@H]1C=CC(=O)/C1=C/C[C@@H](O)CCc1cccc(C(F)(F)F)c1 | -6.7% (active)
Cc1cc(N2CCCC2)nc(N(CCCNc2ccnc3cc(Cl)ccc23)Cc2ccccn2)n1 | 53.2%
CCCCCC/C=C\CCCCCCCCOc1ccc(CCOP(=O)(O)OCC[N+](C)(C)C)cc1 | 85.5%
O=C1c2cc3c(cc2-c2c1c1cc(F)c(F)cc1c(=O)n2C[C@H](O)CO)OCO3 | -57.2% (active)
O=C1c2ccccc2CCC1(Br)Br | -42.2% (active)
Cc1nc(Nc2ccccn2)sc1C(=O)/C=C/c1ccc(Cl)cc1 | 16.4%
COc1ccc2[nH]c(O)c(/C=c3/cc4c(c(-c5cc(OC)c(OC)c(OC)c5)n3)=Nc3ccccc3-4)c2c1 | 49.7%
Oc1cccc2ccc(-c3nnc(SCc4ccc(O)c5ncccc45)n3-c3ccccc3)nc12 | 6.6% (active)
C[C@]12CC[C@@H]3c4ccc(O)cc4CC[C@H]3[C@@H]1CC[C@@H]2NS(=O)(=O)c1cccc(Br)c1 | 53.8%
COc1cc2ncn3c(=O)c4c5c(sc4nc3c2cc1OC)CCCC5 | 101%
CC(C)OC1=C(Cl)C(=O)c2ccccc2C1=O | 69.1%
COc1cccc(-c2nn(-c3ccccc3)cc2-c2ccnc(NCCCO)c2)c1 | 23.8%
C#COc1cccc(Nc2c(C#N)cnc3ncc(NC(=O)CCl)cc23)c1 | 3.39% [6.25 µM] (active)
Cc1cc(=O)oc2cc(Oc3nc(-c4ccccc4)cn4c(-c5ccccc5)cnc34)ccc12 | 44.2%
CN1CCN(Cc2ccc(NC(=O)c3ccc(C#N)c(C#Cc4cnc(N)c5ncccc45)c3)cc2C(F)(F)F)CC1 | 98%
O=C1C(Cl)=C(Nc2cccc3ccccc23)C(=O)c2ccccc21 | -3.45% (active)
